Measured values from the supplement of paper PMC3334620.
Whole data set: some 33,000 sequences, median “E-score (-0.5 to 0.5)” near -0.012, cut for the highest 2% near 0.27. Only a selection was taken, and the highest values are over-represented in it overall.

biological target: T1, Vhr1 (UniProt P40522); experiment: PBM E-score (8-mer binding enrichment) (E-score (-0.5 to 0.5)); higher = stronger / more preferred TF binding; settings: protein concentration: 200 nM; construct: GST-full length
T1 sequence: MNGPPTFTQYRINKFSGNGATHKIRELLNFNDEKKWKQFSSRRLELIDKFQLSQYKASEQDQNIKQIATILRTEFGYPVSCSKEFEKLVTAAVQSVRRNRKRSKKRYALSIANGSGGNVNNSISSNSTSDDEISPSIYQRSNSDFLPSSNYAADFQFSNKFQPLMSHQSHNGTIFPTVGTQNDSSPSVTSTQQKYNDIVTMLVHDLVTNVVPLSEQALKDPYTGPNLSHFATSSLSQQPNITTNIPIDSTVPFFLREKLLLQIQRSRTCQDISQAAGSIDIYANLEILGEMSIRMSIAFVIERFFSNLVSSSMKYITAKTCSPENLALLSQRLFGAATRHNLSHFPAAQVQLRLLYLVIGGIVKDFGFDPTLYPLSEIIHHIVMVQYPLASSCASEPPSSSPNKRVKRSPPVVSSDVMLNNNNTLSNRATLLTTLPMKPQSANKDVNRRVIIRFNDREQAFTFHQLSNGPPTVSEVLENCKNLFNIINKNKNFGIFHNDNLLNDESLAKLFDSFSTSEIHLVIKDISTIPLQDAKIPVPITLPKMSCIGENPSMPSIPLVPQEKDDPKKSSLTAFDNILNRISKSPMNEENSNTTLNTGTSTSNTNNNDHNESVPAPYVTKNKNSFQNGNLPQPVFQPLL
Description: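 Universal 'all 10-mer' protein binding microarrays (Agilent AMADID 015681) probed with GST-tagged S. cerevisiae TFs (full-length or DBD) made by in vitro transcription/translation (PURExpress), about 100-200 nM. Bound TF was detected with fluorescent anti-GST. Each ungapped 8-mer (which stands for itself and its reverse complement) is scored by the PBM enrichment score (E-score), a modified Wilcoxon-Mann-Whitney statistic from -0.5 to +0.5, computed with the Universal PBM Analysis Suite. Scale: above 0.35 generally sequence-specific binding.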

Sequence | PBM E-score
ACCTCCAT | 0.0255
GGCCAGGA | -0.105
GCTCATGA | 0.16
GCAGTCCC | 0.106
CTGACTAC | 0.361
CATCACCC | 0.103
AAAAGCCA | -0.0583
GAATCATC | 0.437
ACGACTTG | -0.0454
AGCGAGTA | 0.119
TCTGGTCA | 0.0764
CCACACCC | 0.197
ATAGCAAG | 0.161
TTACCTAA | -0.0877
CCAGGGAG | 0.09
ACTGAGTC | 0.454
CAACAACA | 0.234
TATAAGCA | 0.00418
GGTAGTGA | 0.159
CGGCTCGC | 0.0809
CTGGAGTC | 0.356
ACTCGCCG | 0.306
CTGGGCTC | -0.135
GTTCATGA | 0.142
ATCTTAGG | -0.132

Sequence | PBM E-score
CACTCGCC | 0.147
CGGCTACA | 0.153
CACTAATC | 0.19
TGCACGCA | -0.0577
CAATCATC | 0.284
ACCATGTA | 0.261
ACCACATC | 0.276
GCGCGCGA | 0.185
CGCGATTA | 0.162
ACTTGCTC | -0.057
ACATCCCG | 0.231
ATACATAC | 0.293
GTGACTTA | 0.259
CACATGAA | 0.0563
ACCCACAT | 0.271
CCGTTCAG | -0.184
ATAATCAA | 0.0618
AATGAGTA | 0.223
CATGGTAA | -0.0174
ATTAGCGA | 0.142
AGGATGGC | 0.124
ACATGAGT | 0.279
CGTCAACG | -0.0358
TGACAACA | 0.115
ATCAATCA | 0.248

Sequence | PBM E-score
ACTATGAC | 0.286
AGGAACCT | -0.0548
AATTCGGA | 0.0232
CTAGTCAC | 0.34
GACAGCTC | -0.0639
AGCTGACT | 0.413
CTAGAAAC | -0.252
CATGATCC | 0.213
AATCAACA | 0.303
AGTCATGG | 0.458
ACACTTAG | 0.00688
CCTCTGCC | -0.286
CACTCACA | 0.264
GTTCATTA | -0.0167
GGCTGCCA | 0.181
CAGTCAGA | 0.224
AATTGTGG | 0.00128
CCAATGAC | 0.285
ACCGACTA | -0.0288
CATTCGCA | -0.0683
GCTGCCAA | -0.0372
CCACTCAC | 0.177
AGACTCTC | 0.0937
CCTGAGCC | 0.115
AGCCCGAC | 0.0296

Sequence | PBM E-score
CACAACGC | 0.134
ATCAGGTA | 0.193
GAAGGGTA | 0.0935
CCTCGCGC | -0.0292
ACAGTCAG | 0.228
AGTCGCGA | 0.305
ATCAATGC | 0.0623
AAATCATT | -0.011
ACACGACT | 0.277
CCATCATA | 0.0955
CAAGAGTC | 0.296
AGACCTGC | -0.147
AAGTACTC | 0.0478
TTCCTCAA | -0.19
ACCATGAG | 0.0389
AAGAAAGC | -0.174
GCTGGGAA | 0.0455
GCAGGCCA | 0.117
GAAGCACA | -0.00604
CTCCCGCC | 0.0303
ATTAGTCC | 0.122
TGGTCTAA | -0.0689
TGATTCCA | 0.364
CAGTCCGA | 0.126
TGCAATAA | -0.0029

Sequence | PBM E-score
CATAATCA | 0.308
AATTAGTC | 0.29
GAAACACA | 0.0985
GCTGCGCC | 0.0437
ATGGTAGG | 0.104
ACACCTGC | 0.0726
TCCCGGGA | -0.0779
CTTCATTC | -0.0777
TAGCGCAA | -0.0984
TCTAGTCA | 0.218
ACTCATCG | 0.304
CGACAATA | 0.0881
AACTACTC | 0.19
AGTGTGAT | 0.296
GAACAATC | -0.0437
CACCCGTC | 0.0428
CAATCAGG | 0.0706
GCCCACCA | -0.125
AGGTCATG | 0.136
AATATCAA | 0.0811
CGCAATCC | -0.0979
ACCTCACG | -0.0286
ATCACAAC | 0.00509
ATGACTGG | 0.298
ACGTCAGA | -0.0949

Sequence | PBM E-score
AAGATCAG | 0.0101
CCGCCCCA | 0.349
CTTGAGGC | -0.174
AATCACCA | 0.33
GAACTAGC | -0.118
GATCCATC | 0.194
CTCAGTGA | 0.111
CGTCAGGA | -0.0893
GCTCATCC | 0.0555
CCTATGAC | 0.0237
CGGACTTA | -0.189
ACGATAAT | 0.0207
AACTCACA | 0.202
AGACTACA | 0.17
TACTAACA | 0.145
CCCGTGAA | -0.0611
CAAAACAA | -0.13
GATTCACA | 0.326
CTGTCACA | 0.025
CCTTGACC | -0.111
TCATGAGA | 0.101
ACGTGACG | -0.137
CCAAGCAC | 0.112
AGCTAGGA | 0.117
GAGATTCA | 0.0192

Sequence | PBM E-score
AGATCGAC | -0.0907
AACAGCTC | 0.0178
CGTGATCC | -0.0765
AATGACTA | 0.353
GCACTCAC | -0.0104
ATTACTCC | 0.0722
CATCTATA | 0.0881
GTCTGAAA | -0.0548
CGGACTAC | 0.0519
AATCAGAC | 0.201
ATCTTGGA | 0.0371
TGTACACA | 0.0228
CCGAGTCA | 0.451
AGTCAGGC | 0.404
GAGTGTGC | 0.0366
AGTGTTGG | 0.107
ATGTGTCG | 0.29
AAGTGACA | 0.0587
GTCACCCA | 0.311
CGCACCAA | 0.143
CCTTAGAC | -0.16
ACAGCTCC | 0.0267
